# Only a sample is shown.
# aSyn 5UTR act = Activators via SNCA 5'UTR binding, MLPCN; alpha-synuclein 5'UTR reporter, activators screen; activity score, % (tested at 7.5 µM), hits read low; 300,000 compounds, 7.1% hits; in the data active = activity score below about -60%
# Hits are given with their value; . = inactive.
SMILES,aSyn 5UTR act
COc1cccc(C(=O)CSc2nnnn2C2CCCCC2)c1,-74.3
CCOC(=O)c1ccc(NC(=O)c2cnccn2)cc1,-66.5
Cc1cccc(C)c1OCC(=O)N/N=C/c1ccc2c(c1)OCO2,-85
CCCOc1ccc(OCCSc2nnc(N)s2)cc1,-89.1
Cc1cc(=O)oc2cc(NC(=O)c3cccc(Br)c3)ccc12,-166
COc1ccccc1NC(=O)c1ccc(-c2ccccc2[N+](=O)[O-])o1,-125
CCOC(=O)c1ccc(NC(=S)NC(=O)c2nn(CC)cc2Br)cc1,-66.4
CCN=c1scc(C)n1/N=C/c1ccsc1,-226
CCN(CC)CCCN(C(=O)c1cccs1)c1nc(-c2ccc(OC)cc2)cs1,-101.5
Cc1ccccc1NC(=O)N1CCc2ccccc2C1,-80
Cc1ccsc1/C=N\NC(=O)c1cc(C(C)(C)C)[nH]n1,-138.4
O=C(/C=C\Nc1ccc2c(c1)OCO2)c1cccs1,-147
O/C(=C\c1nc2ccccc2[nH]1)c1cccs1,-200
COC(=O)Cc1ccc2oc(-c3cccnc3)nc2c1,-63.5
Cc1ccc(NC(=O)C2=NNC(=O)CC2)cc1F,-75
c1ccc(-c2nc3ccccc3[nH]2)nc1,-81.0
Cc1ccc(NC(=S)NC2CCCC2)cc1C,-127.9
C=C(C)CNC(=O)c1ccc2nc(Cc3ccc(OC)cc3)oc2c1,-178.1
CN(C)c1ccc2c(c1)OC(N)=C(C#N)C2c1cccc(F)c1 (stereo not given),.
O=C(Nc1ccc2oc(-c3ccc(F)cc3)nc2c1)c1ccccc1F,-113.5
CC1=C/C(=N\NC(=S)NCCc2ccccc2)CC(C)(C)C1,-80.3
CCc1ccc(NC(=O)c2onc(C)c2Cl)cc1,-181.9
Cc1ccn2cc(-c3cccc(NC(=O)c4cccs4)c3)nc2c1,-85
CCOC(=O)N/N=C(\C)c1cccs1,-67
O=C(Nc1ccc(Oc2ccc(NC(=O)Nc3ccc([N+](=O)[O-])cc3)cc2)cc1)Nc1ccc([N+](=O)[O-])cc1,.
SMILES,aSyn 5UTR act
CCCCN(C)C(=O)CCC(=O)Nc1ccc2nc(N3CCOCC3)cc(C)c2c1,-76
Nc1nc(-c2ccc(Cl)cc2)nnc1-c1ccc(Br)cc1,-178
C/C(=N\OC(=O)c1cccc(C(F)(F)F)c1)c1sc(-c2ccccc2)nc1C,-119
COC(=O)c1cccc(NC(=O)C2COc3ccccc3O2)c1 (stereo not given),-137
Cc1ccc(-c2csc3nc(C)n(N)c(=O)c23)o1,-130
Cc1occc1C(=O)N/N=C/C(Br)=C/c1ccccc1,-219.2
N=C1C(c2nc3ccccc3[nH]2)=C(O)CN1c1ccccc1,-293
CCc1ccc(NC(=O)COc2ccc(F)cc2C(=O)c2cnn(-c3ccccc3)c2)cc1,-130.1
COc1ccc(NC(C)C(=O)N/N=C/c2ccccc2OCc2ccc(Br)cc2)cc1 (stereo not given),-77.3
Oc1ccc(N=Nc2ccc(Br)cc2)c(O)c1,-226
CC(C)C[C@@H](CSc1ccccc1)N1CCN(CC(C)C)CCC1=O,-175
COc1cc(NC(=O)Cn2ncc(Cl)c(Cl)c2=O)c(C)cc1[N+](=O)[O-],.
N/C(=N\OC(=O)COc1ccccc1)c1ccc(Cl)cc1,-67
Cc1nc(NC(=S)NC(=O)c2ccccc2)sc1C,-161
Cc1c(C(=O)Nc2ccccc2)sc2nc[nH]c(=O)c12,-72
Cn1c(NC(=O)/C=C/c2ccccc2)cc(=O)n(C)c1=O,-253
CN(C(=O)c1ccc(OC2CCN(CCc3ccccc3)CC2)cc1)C1CCCCC1,-124.9
CCCS(=O)(=O)c1nc(S(=O)(=O)c2ccc(C)cc2)c(N2CCN(CCO)CC2)s1,-97.8
CC(C)(C)Nc1nc(N2CCCC2)nc(N2CCCC2)n1,.
C=CCn1c(SCc2ccc(OC)cc2)nnc1-c1cccnc1,-117
Cc1ccc(NC(=O)Nc2ccc3c(c2)C(=O)OC3)cc1Cl,-82.7
O=C(Nc1ccc2cn[nH]c2c1)c1ccccc1F,-224.3
C(=N\Nc1ccc2nncn2n1)/c1ccccn1,.
COc1ccc(/C=C2\N=C(c3ccccc3Cl)NC2=O)cc1,-124
Cc1ccc(-c2cc(-c3ccccc3O)nc(N/N=C/c3cccnc3)n2)cc1,-99.6
SMILES,aSyn 5UTR act
Cc1cc(/C=N\NC(=O)c2cccs2)c(C)n1-c1ccc2ncccc2c1,-144.8
C/C(=N\NC(=O)c1ccc(CN2CCOCC2)cc1)c1ccc(NC(=O)c2ccccc2)cc1,-77
Cc1ccc(C(=O)Nc2ccc3c(c2)OCO3)cc1NC(=O)c1ccco1,-71
CN(C)/C=C/C(=O)c1ccc(Cl)c([N+](=O)[O-])c1,-73.2
O=C(Nc1ccc(C2CC2(Cl)Cl)cc1)c1ccccc1Br (stereo not given),-73
COc1ccc(Cc2nnc(N/N=C/c3ccc(O)cc3)[nH]c2=O)cc1OC,.
CC(C)c1ccc(-c2nnn(CCC#N)n2)cc1,-107
CCOC(=O)Cn1cnc(-c2ccc([N+](=O)[O-])cc2)c1,-76.6
O=C(Nc1ccc(CN2CCOCC2)cc1)c1ccc2ccccc2c1,-182
Cc1cccc(Nc2ncnc3ccccc23)c1,-97.9
COc1ccc(-c2nc(-c3ccc(Br)cc3)no2)c(OC)c1,-104.8
c1ccc(Nc2nc(-c3ccncc3)cs2)cc1,-151.0
COC(=O)c1ccc(COC(=O)CNC(=O)c2ccc(-c3ccccc3)cc2)cc1,-87.2
CC(=O)NC(c1ccco1)c1ccc2cccnc2c1O (stereo not given),.
N/C(=N/OC(=O)c1ccccc1Cl)c1ncc([N+](=O)[O-])s1,-80.4
CC#CC(=O)N1CCCC(Cc2cccc(OC)c2)(C(=O)OCC)C1 (stereo not given),-106
Nc1cccn2c(-c3ccc(Cl)c(Cl)c3)cnc12,-183.2
C=CCNc1nc(-c2ccc(Cl)cc2)cs1,-238.3
CCc1ccc2nc(NC(=O)c3cc(C)on3)sc2c1,-66
O=C(Nc1ccc(F)cc1)Nc1cc(OCC(F)(F)F)cc(OCC(F)(F)F)c1,.
CCOc1ccc2cc(C(=O)c3ccccc3)c(=O)oc2c1,-161.3
COc1cccc(NC(=O)Nc2nc(SC(C)(C)C)ns2)c1,-130
c1ccc(-n2ncc3c(NC4CCCCCC4)ncnc32)cc1,-97
O=[N+]([O-])c1ccc(C2=NN(c3ccccc3)C(c3ccco3)C2)cc1 (stereo not given),-75
CC(=O)Nc1ccc2nc(NC(=O)COc3ccccc3)sc2c1,-64.4
SMILES,aSyn 5UTR act
O=C(O)c1cccc(NC(=S)N/N=C/c2ccccc2OCc2ccc(Br)cc2)c1,-83.7
Cc1ccc(SCC(=O)Nc2ccc(-c3nnc(-c4ccco4)o3)cc2)cc1,-105.9
O=C(Cc1nc(=O)c2ccccc2s1)Nc1ccccc1,-105.1
COc1ccc(CNC(=O)CN(c2cc(C)cc(C)c2)S(=O)(=O)c2c(C)[nH]c(=O)[nH]c2=O)cc1,-80.6
CCn1ncc(Br)c1C(=O)Nc1ccc2c(c1)OCCO2,-94
O=C1COc2ccc(C(=O)/C=C/c3ccccc3)cc2N1,-113.5
CCc1ccc(OC(=O)Nc2ccccc2)cc1,-159.5
Cc1ccc(C2=N/C(=C\N3CCCCC3)C(=O)O2)cc1,-105
CCCCOc1ccc(C(=O)C(CN2CCOCC2)c2ccccc2)cc1 (stereo not given),-133.7
Cc1cc(NC(=O)NC(=O)c2cccc(OC(F)(F)C(F)F)c2)n[nH]1,-119
O=C(NCc1ccco1)c1ccc(-c2cccc(Cl)c2)o1,-74
CC(C)C(=O)Nc1cccc(NC(=S)NC(=O)c2ccc(Cl)cc2)c1,-120.4
O=C(CCc1ccccc1)c1ccc2c(c1)OCCCO2,-190.0
O=C1C(N2CCOCC2)=C(n2nnc3ccccc32)C(=O)c2ccccc21,.
O=C(N/N=C/c1cccs1)c1cc(-c2cccc3ccccc23)n[nH]1,-104
O=c1[nH]c(Nc2ccc(F)cc2)cc2ccccc12,-75.2
Cc1ccccc1Nc1nc(-c2sc(NC(=O)c3cccc(Cl)c3)nc2C)cs1,-145
C/C(=N\NC(=O)c1nnn(-c2nonc2N)c1CN1CCc2ccccc21)c1ccccc1O,.
O=C(N/N=C/c1cc([N+](=O)[O-])ccc1O)c1cc(-c2ccccc2)nc2ccccc12,.
Nc1cc(C(F)(F)F)ccc1OCC1CCCO1 (stereo not given),-90.9
CC(=O)N(C)c1ccc(NC(=S)Nc2cccc3ccccc23)cc1,-168
